The values that follow come from PubChem BioAssay (NCATS).

Inconclusive results are not listed. Calls of active or inactive are those of the source. The call rests on the fitted dose curve; in most records, active means well fitted inhibition curve with a large enough effect; inconclusive means small, poorly fitted or top-dose-only effect; inactive means flat fitted curve, though single readings scatter.
On the % scale 0 is the no-effect control and ±100 the full control effect; potency means the concentration at half of the fitted maximal effect.

The assay in a line: qHTS to identify inhibitors of the type 1 interferon - major histocompatibility complex class I in skeletal muscle: primary screen against the NCATS Pharmaceutical Collection (AID 1347407). Particulars: human skeletal muscle cells, IFN-b-induced MHC-I HiBiT luminescence, 24 h; series mostly up to 45.9 µM; activity change, negative = inhibition: at the top concentration. An outline of the steps:
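Immortalized human myoblasts (C25cl48) with HiBiT knocked into endogenous HLA-B*08:01 were stimulated with 4 ng/ml IFN-beta and treated with compounds (8-point, 1:5, top 46 uM final) for 24 h at 37 C; HiBiT lytic luminescence read.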
Background: qHTS replaces the single test concentration by a dilution series.
As for `OC1(c2ccccc2)CCNCC1`, the “activity change, negative = inhibition” value was -7.33% (inactive).

On to `CCCCC(O)/C=C(C)/C=C/C=C/C(=O)N1CCCC1=O` (configuration not stated), for which the “activity change, negative = inhibition” value was -3.83% (inactive).

With `CCS(=O)(=O)c1ccc(OC)c(C(=O)OC)c1`, the “activity change, negative = inhibition” value is 15.3% (inactive).

On to `N#CC1(c2ccc(F)cc2)CCC(=O)CC1`, for which the “activity change, negative = inhibition” value is 10% (inactive).

With `CN1CCC(Nc2ncc3ncnc(Nc4ccc(F)c(Cl)c4)c3n2)CC1`, the Potency was 18.7 µM (active).

For the molecule `Nc1cc(C(F)(F)F)ccc1S`, the “activity change, negative = inhibition” value is -0.492% (inactive).

In the case of `CO/N=C(\C(=O)O)c1csc(NC(=O)CCl)n1`, the “activity change, negative = inhibition” value was 16.4% (inactive).

As to `CC(=O)N1CCN(c2ccc(O)cc2)CC1`, the “activity change, negative = inhibition” value is 0.587% (inactive).

In the case of `CO[C@@H]1[C@@H](OC)[C@H](C)[C@@](O)(CC(=O)O)O[C@H]1[C@H](C)[C@H]1O[C@@]2(CC[C@@](C)([C@H]3CC[C@@](C)([C@@H]4O[C@@H]([C@H]5O[C@](C)(O)[C@H](C)C[C@@H]5C)C[C@@H]4OC4C[C@H](OC)[C@@H](OC)[C@H](C)O4)O3)O2)C[C@H](O)[C@H]1C` (some centres not stated), the “activity change, negative = inhibition” value is 0.78% (inactive).

Consider `CC(C)(C)C(=O)OCOC(=O)C1N2C(=O)CC2S(=O)(=O)C1(C)C` (configuration not stated), for which the “activity change, negative = inhibition” value is -6.76% (inactive).

Consider `CC(=O)OCC[N+](C)(C)C`, for which the “activity change, negative = inhibition” value was -17.5% (inactive).

Regarding `CN1CCCN(C(c2ccccc2)c2ccc(Cl)cc2)CC1` (configuration not stated), the “activity change, negative = inhibition” value was -25.5% (inactive).

Take `O=C1NC(c2ccccc2)(c2ccccc2)C(=O)N1COP(=O)(O)O`: the “activity change, negative = inhibition” value was -2.51% (inactive).

For `CN(C)CCOC(c1ccccc1)c1ccc(Br)cc1` (configuration not stated), the “activity change, negative = inhibition” value is -25% (inactive).

As to `O=C(O)Cn1c(=O)n(Cc2ccc(Br)cc2F)c(=O)c2ccc(Cl)cc21`, the “activity change, negative = inhibition” value was -6.52% (inactive).

As for `CCCC(=O)c1cc(O)c(O)cc1O`, the “activity change, negative = inhibition” value was -26.6% [at 92.2 µM] (inactive).

Take `Brc1ccccc1-c1ccccc1`: the “activity change, negative = inhibition” value was -6.04% [at 92.2 µM] (inactive).

For the molecule `CCN1CCN(C(=O)N[C@@H](C(=O)N[C@@H]2C(=O)N3[C@@H]2SC(C)(C)[C@H]3C(=O)O)c2ccccc2)C(=O)C1=O`, the “activity change, negative = inhibition” value was 18.8% (inactive).

For the molecule `CCCCCCCCCCCCCCCCCCN(C)C`, the “activity change, negative = inhibition” value was -3.56% (inactive).

Take `O=C1Cc2cc(Cl)ccc2N1`: the “activity change, negative = inhibition” value was 11.1% (inactive).

Take `CCc1cc(S(=O)(=O)O)c2cc(C(C)C)cccc1-2`: the “activity change, negative = inhibition” value was -0.558% (inactive).

`NS(=O)(=O)c1cc2c(cc1Cl)CN(C1CCCCC1)C2=O`: the “activity change, negative = inhibition” value is 0.598% (inactive).

Regarding `CCCCOCCOC(=O)c1cccnc1`, the “activity change, negative = inhibition” value was 3.54% (inactive).

Turning to `O=C1CC2(CCCC2)CC(=O)N1CCNCC1COc2ccccc2O1` (configuration not stated), the “activity change, negative = inhibition” value was -22.7% (inactive).

For `Cc1ccc(/C=N/n2c(-c3ccccc3)csc2=S)cc1`, the “activity change, negative = inhibition” value is -5.18% (inactive).

Take `CC(=O)CC/C=C(\C)CC/C=C(\C)CC/C=C(\C)CCC=C(C)C`: the “activity change, negative = inhibition” value was 15.3% (inactive).

Regarding `Cc1onc(-c2c(Cl)cccc2Cl)c1C(=O)Cl`, the “activity change, negative = inhibition” value was 5.07% (inactive).

Take `OC[C@]1(O)OC[C@@H](O)[C@H](O)[C@@H]1O`: the “activity change, negative = inhibition” value is -5.5% (inactive).

For the molecule `CCCC(=O)O[C@]1(C(=O)CCl)[C@@H](C)C[C@H]2[C@@H]3CCC4=CC(=O)C=C[C@]4(C)[C@@]3(F)C(=O)C[C@@]21C`, the “activity change, negative = inhibition” value is -38.1% (inactive).

Regarding `NC(=O)C1(N2CCCCC2)CCN(CCCN2c3ccccc3CCc3ccc(Cl)cc32)CC1`, the Potency was 23.6 µM (active).

For the molecule `CC(CC1c2ccccc2CCc2ccccc21)CN(C)C` (configuration not stated), the “activity change, negative = inhibition” value was -13.9% (inactive).

On to `COc1ccc2c(c1)CCCC2=O`, for which the “activity change, negative = inhibition” value is 5.7% (inactive).

As to `CC(=O)OCC(=O)[C@@]1(O)CCC2C3CCC4=CC(=O)CC[C@]4(C)C3[C@@H](O)C[C@@]21C` (some centres not stated), the “activity change, negative = inhibition” value was -22% (inactive).

Consider `CC(C)(C)C1CCC(CC2=C(O)c3ccccc3C(=O)C2=O)CC1` (configuration not stated), for which the “activity change, negative = inhibition” value is 5.03% (inactive).

`CC(=O)O[C@H]1CC[C@@]2(C)C(=CC[C@@H]3[C@@H]2CC[C@]2(C)C(C(C)=O)=CC[C@@H]32)C1`: the “activity change, negative = inhibition” value is -7.57% (inactive).

Consider `O=C(CCCl)NCc1ccccc1`, for which the “activity change, negative = inhibition” value is 4.04% (inactive).

Consider `CCCCN(CCN(CCCC)C(=O)N1CCOCC1)C(=O)N1CCOCC1`, for which the “activity change, negative = inhibition” value was -16.3% (inactive).
